{"source": "PubChem BioAssay (NCI)", "note": "About 83,000 compounds went through this panel and 20% of them were active in at least one assay; those are over-represented in the sample as a whole.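 Single-concentration screen, 48 h exposure, 96-well plates. Endpoint: percent growth. Below 10 = active.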 Values without a mark were called inactive. Calls of active or inactive are those of the source."}
{"tested_on": "SK-OV-3 ovarian", "assay": "NCI-60 one-dose screen, 48 h (100 = growth as untreated, 0 = no growth, -100 = all killed)", "conditions": "10 µM unless noted"}
{"smiles": "COc1cccc(/C=C2\\Oc3cc(OCCCN4CCCC4)ccc3C2=O)c1OC", "growth": "110%"}
{"smiles": "O=C1C(Cl)=C(Nc2ccccn2)C(=O)c2ccccc21", "growth": "108%"}
{"smiles": "Cc1ccc2[nH]c(=O)c3c(c2c1)Oc1ncn2nc(-c4ccco4)nc2c1C3c1ccc(Cl)cc1", "note": "(stereo not given)", "growth": "-90.5% (active)"}
{"smiles": "COc1ccc(C2CC(c3ccc(OC)cc3OC)=NN2c2ccc(S(N)(=O)=O)cc2)cc1", "note": "(stereo not given)", "growth": "105%"}
{"smiles": "c1ccc(-c2nnc(-c3ccccn3)s2)nc1", "growth": "95.2%"}
{"smiles": "Clc1cc2c(nn1)Nc1ccccc1S2", "growth": "99%"}
{"smiles": "O=[N+]([O-])c1cc(S(=O)(=O)Oc2ccccc2)ccc1Cl", "growth": "102%"}
{"smiles": "COc1cc(/C=N\\NC(=O)CN2CCN(c3cc4c(cc3F)c(=O)c(C(=O)N/N=C/c3cc(OC)c(OC)c(OC)c3)cn4C3CC3)CC2)cc(OC)c1OC", "growth": "19.2%"}
{"smiles": "NC1=C(/C(N)=N/O)C(c2ccccc2)c2ccc3ccccc3c2O1", "note": "(stereo not given)", "growth": "55.2%"}
{"smiles": "OCc1ncc(-c2ccccc2)s1", "growth": "99.4%"}
